This is a sample that favours compounds with a hit; in the whole collection about 3.9% have one here.
Autofluor counter: flagged as autofluorescent in microsphere protease counterscreen; compound autofluorescence counterscreen, microsphere flow cytometry; stronger effect = higher value; fluorescence intensity (no concentration beside the values); actives 3.1% (n = 360,000); AID 624483; in the data active means fluorescence intensity above about 16000; inconclusive means no clear call, values can overlap the other calls
BoNT A protease: BoNT/A light chain protease inhibitors, primary screen, biochemical, flow cytometry, MLPCN library. Botulinum neurotoxin type A light chain protease (Clostridium botulinum A str. ATCC 3502). multiplex microsphere protease substrate cleavage. inhibition, % at 10 µM. actives 0.17% (n = 360,000)
VHR inh abs: VHR1 phosphatase inhibitors, primary screen, biochemical, absorbance, uHTS | recombinant VHR phosphatase, pNPP absorbance | inhibition, % at 13.3 µM | actives 0.52% (n = 290,000); in the data active means inhibition above about 50%
BoNT-F LC inh: BoNT/F light chain protease inhibitors, primary screen, biochemical, flow cytometry, MLPCN library; Botulinum neurotoxin type F light chain protease (Clostridium botulinum); Multiplex microsphere protease cleavage assay; inhibition, % at 10 µM; actives 0.22% (n = 360,000); AID 588497, 2011; in the data active means inhibition above about 35%, passing the limit was not always enough; inconclusive means no clear call, values can overlap the other calls
Anthrax LF prot: Bacillus anthracis LF protease inhibitors, primary screen, biochemical, multiplex microsphere, MLPCN library | multiplex microsphere protease cleavage assay | inhibition, % at 10 µM | actives 0.12% (n = 360,000)
SARS 3CLpro inh: SARS-CoV 3CLpro protease inhibitors, primary screen, biochemical, quenched FRET | Replicase polyprotein 1ab (Severe acute respiratory syndrome coronavirus), P0C6X7 | recombinant SARS-CoV 3CLpro, quenched FRET peptide cleavage | inhibition, % at 6 µM | actives 0.14% (n = 290,000) | AID 1706, 2009; in the data active means inhibition above about 12%
Numbers stand for hits; 0 = inactive; ? = inconclusive; - = no result given. Unless noted, no stated cut-off is given here; in the data, active means inhibition above about 30%; inconclusive means no clear call, values can overlap the other calls; inactive means below that.

SMILES	Autofluor counter	BoNT A protease	VHR inh abs	BoNT-F LC inh	Anthrax LF prot	SARS 3CLpro inh
Cc1cc(NC(=O)CSc2nnc(-c3cccnc3)n2C)no1	21792	?	0	0	0	0
O=C(NC(Cc1ccccc1)C(=O)O)OCC1c2ccccc2-c2ccccc21 (configuration not stated)	0	0	53	0	0	0
CCOc1ccc(NC(=O)CSc2nc3ccccc3c(=O)n2CCNC(C)=O)cc1	20012	0	0	0	0	0
O=C(Cc1nc(=O)c2ccccc2s1)Nc1ccccc1	16611	0	0	0	0	0
O=C(CSc1nnc(-c2ccco2)o1)c1ccc(F)c(F)c1	21701	0	0	0	0	0
Cc1nc2ccc(NC(=S)NC3CC3)cc2nc1C	0	0	0	0	0	0
CC(Sc1nnc(COc2ccc(Cl)cc2)n1Cc1ccco1)C(=O)N1CCNC1=O (configuration not stated)	0	0	-	0	0	-
CCOCCCNC(=S)N(CCO)Cc1cc2cc3c(cc2[nH]c1=O)OCCO3	0	0	50.2	?	0	0
CCOC(=O)Cc1nnc(NC(=O)c2ncn[nH]2)s1	23312	0	0	0	0	0
C/C(COc1ccccc1)=N\NC(=O)c1nnn(-c2nonc2N)c1CSc1ccc(C)cc1	0	0	-	0	0	-
Cc1ccc(-c2ccc(/C=C/C(=O)c3ccccc3)o2)cc1	0	44.4	0	0	0	0
Cc1cccc(OCc2nnc(SCC(=O)N3CCCC3)n2C)c1	16407	0	0	0	0	0
Cc1cccc(NC(=O)COC(=O)Cc2cccs2)c1C	0	0	-	0	0	-
CN(C)C(=O)Oc1ccc2ccccc2c1Cl	23669	0	0	0	0	0
COc1ccc(-c2cc(C(=O)N3CCCc4ccccc43)no2)cc1	22780	?	0	0	0	0
COc1ccc(-c2cc(=O)oc3c(C)c(OCc4nn[nH]n4)ccc23)cc1	23374	?	0	0	0	0
Cc1nc(CN2CCC(c3ccccc3)CC2)cc(=O)[nH]1	0	0	53	0	0	0
CCOC(=O)N1CCC(NC(=O)c2cc(S(=O)(=O)N3CCOCC3)ccc2F)CC1	20906	0	0	0	0	0
COc1ccc(CN(C(=O)Cc2c[nH]c3ccccc23)C(C(=O)NC2CCCCC2)c2ccc(C)o2)cc1 (configuration not stated)	27158	0	0	0	0	0
C=CCn1c(SCC(=O)Nc2ccccc2CC)nnc1-c1ccncc1	23141	0	0	0	0	0
O=C(NCCCN1CCOCC1)C(=O)NCC1OCCN1S(=O)(=O)c1ccc(Cl)cc1 (configuration not stated)	0	0	-	0	0	-
CCOC(=O)/C(C#N)=C/Nc1cc(OC)ccc1OC	0	0	0	0	0	0
CCOc1ccc(S(=O)(=O)Nc2cccc(C(=O)N(C)Cc3cccc(OC)c3OC)c2)cc1	0	0	0	0	0	0
COc1ccc(NC(=O)CN2CCN(S(=O)(=O)c3ccc(Cl)cc3)CC2)cc1	22877	0	0	0	0	0
Cc1ccc2c(c1)N(CC(=O)N1CCCC1)C(=O)c1cccnc1O2	0	0	0	0	0	0
SMILES	Autofluor counter	BoNT A protease	VHR inh abs	BoNT-F LC inh	Anthrax LF prot	SARS 3CLpro inh
CCCc1nc2c(C)ccc(C)c2c(N)c1CC	22777	?	0	0	0	0
Cc1nn(-c2ccc(F)cc2F)c(=O)c2noc(C)c12	-	-	0	-	-	0
CCCOc1ccc(C(=O)N(CC(C)C)c2c(N)n(Cc3ccccc3)c(=O)[nH]c2=O)cc1	?	0	-	0	0	-
Cc1ccc(C)c(NC(=O)c2nnn(Cc3ccccc3C)c2N)c1	23851	0	0	0	0	0
Cc1cccc2cc(C#N)c(NCc3ccccc3)nc12	0	0	0	0	0	0
c1ccc(C2=Nn3c(nnc3-c3cccnc3)SC2)cc1	22262	0	0	0	0	0
Nc1cc(=O)[nH]c(SCc2ccccc2Cl)n1	0	0	0	0	0	0
O=C(Nc1ccnn1C1CCN(C2CCC2)CC1)c1ccccc1	0	0	0	0	0	0
